Measured values taken from PubChem BioAssay (Tox21).
Records with an inconclusive call do not appear. Active and inactive are the calls of the source. Unless noted, the call rests on the fitted dose curve; in most records, active means well fitted curve in the direction sought with a large enough effect in the repeat runs; inconclusive means weak or mixed curves; inactive means no such curve, though single readings can be large; an effect the other way counts as inactive or inconclusive. Non-standard residues stand in square brackets, D forms with d. Residues, ends and D or L forms follow the SMILES beside them. *: point of attachment. Sta = CC(C)C[C@H](N)[C@@H](O)CC(=O)O; Isovaleryl = CC(C)CC(=O)*

Key:
[1] = qHTS assay to identify small molecule antagonists of the glucocorticoid receptor (GR) signaling pathway - cell viability counter screen (AID 720693); further: nearly all actives have a fitted effect of over 55% in size
[2] = qHTS assay for identifying genotoxic compounds that show differential cytotoxicity against isogenic chicken DT40 cell lines with known DNA damage response pathways - wild type cell line (AID 743012); further: nearly all actives have a fitted effect of over 60% in size; further: potency means the concentration at half of the fitted maximal effect
In short: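 CellTiter-Glo luminescence readout of viability in wild type DT40 cells after 40 h compound exposure at 37 C/5% CO2; 300 cells/well; reagent incubated 30 min at room temperature before reading.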

[3] = qHTS assay for identifying genotoxic compounds that show differential cytotoxicity against isogenic chicken DT40 cell lines with known DNA damage response pathways - Rad54/Ku70 mutant cell line (AID 743015); further: nearly all actives have a fitted effect of over 60% in size; further: potency means the concentration at half of the fitted maximal effect
[4] = qHTS assay to identify small molecule antagonists of the androgen receptor (AR) signaling pathway - cell viability counter screen (AID 743033; further: nearly all actives have a fitted effect of over 45% in size)
[5] = qHTS assay to identify small molecule antagonists of the androgen receptor (AR) signaling pathway using the MDA cell line - cell viability counter screen (AID 743041; further: nearly all actives have a fitted effect of over 45% in size)
In short: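 Compound exposure lasted 16 h at 37C in MDA-kb2 AR-luc cells stimulated with R1881. Protease-based CellTiter-Fluor reagent was applied for the final 30 min and fluorescence measured.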

[6] = qHTS assay to identify small molecule antagonists of the thyroid receptor (TR) signaling pathway - cell viability counter screen (AID 743064); further: nearly all actives have a fitted effect of over 50% in size; further: potency means the concentration at half of the fitted maximal effect
In short: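 In rat pituitary GH3.TRE-Luc reporter cells co-exposed to compound and 1 nM T3 for 23.5 h, cytotoxicity was assessed with CellTiter-Fluor in the same wells, read by fluorescence.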

[7] = molecular target: Androgen receptor (Homo sapiens) (UniProt P10275); experiment: qHTS assay to identify small molecule agonists of the androgen receptor (AR) signaling pathway (AID 743036; active means well fitted activation curve with a large enough effect in the signal ratio in the repeat runs, with a control signal flat, not every such curve was filed as active; the % refers to the signal ratio)
In short: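 Cell-based FRET reporter assay: HEK293 line with a UAS-beta-lactamase construct, compounds added in DMSO, 16 h exposure at 37C, then 2 h substrate step at room temperature and fluorescence intensity read.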

[8] = molecular target: Androgen receptor (Homo sapiens) (UniProt P10275); experiment: qHTS assay to identify small molecule agonists of the androgen receptor (AR) signaling pathway using the MDA cell line (AID 743040; further: nearly all actives have a fitted effect of over 20% in size)
In short: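 Testing was done with the MDA-kb2 AR-luc line, a human breast carcinoma stably transfected with MMTV-luciferase containing AR and GR response elements. Cells were exposed 16 h at 37C before ONE-Glo luminescence detection.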

[9] = molecular target: Androgen receptor (Homo sapiens) (UniProt P10275); experiment: qHTS assay to identify small molecule antagonists of the androgen receptor (AR) signaling pathway using the MDA cell line (AID 743042; further: nearly all actives have a fitted effect of over 55% in size)
In short: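 MDA-kb2 breast carcinoma cells carrying MMTV-luciferase (AR/GR responsive) were co-treated with compounds and the agonist R1881 for 16 h at 37C. Inhibition read as ONE-Glo luminescence; CellTiter-Fluor fluorescence measured in parallel for cytotoxicity.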

[10] = qHTS assay for identifying genotoxic compounds that show differential cytotoxicity against isogenic chicken DT40 cell lines with known DNA damage response pathways - Rev3 mutant cell line (AID 743014); further: nearly all actives have a fitted effect of over 55% in size; further: potency means the concentration at half of the fitted maximal effect

Measured: Potency

Chain of Androgen receptor (Homo sapiens) (P10275 whole entry, looked up): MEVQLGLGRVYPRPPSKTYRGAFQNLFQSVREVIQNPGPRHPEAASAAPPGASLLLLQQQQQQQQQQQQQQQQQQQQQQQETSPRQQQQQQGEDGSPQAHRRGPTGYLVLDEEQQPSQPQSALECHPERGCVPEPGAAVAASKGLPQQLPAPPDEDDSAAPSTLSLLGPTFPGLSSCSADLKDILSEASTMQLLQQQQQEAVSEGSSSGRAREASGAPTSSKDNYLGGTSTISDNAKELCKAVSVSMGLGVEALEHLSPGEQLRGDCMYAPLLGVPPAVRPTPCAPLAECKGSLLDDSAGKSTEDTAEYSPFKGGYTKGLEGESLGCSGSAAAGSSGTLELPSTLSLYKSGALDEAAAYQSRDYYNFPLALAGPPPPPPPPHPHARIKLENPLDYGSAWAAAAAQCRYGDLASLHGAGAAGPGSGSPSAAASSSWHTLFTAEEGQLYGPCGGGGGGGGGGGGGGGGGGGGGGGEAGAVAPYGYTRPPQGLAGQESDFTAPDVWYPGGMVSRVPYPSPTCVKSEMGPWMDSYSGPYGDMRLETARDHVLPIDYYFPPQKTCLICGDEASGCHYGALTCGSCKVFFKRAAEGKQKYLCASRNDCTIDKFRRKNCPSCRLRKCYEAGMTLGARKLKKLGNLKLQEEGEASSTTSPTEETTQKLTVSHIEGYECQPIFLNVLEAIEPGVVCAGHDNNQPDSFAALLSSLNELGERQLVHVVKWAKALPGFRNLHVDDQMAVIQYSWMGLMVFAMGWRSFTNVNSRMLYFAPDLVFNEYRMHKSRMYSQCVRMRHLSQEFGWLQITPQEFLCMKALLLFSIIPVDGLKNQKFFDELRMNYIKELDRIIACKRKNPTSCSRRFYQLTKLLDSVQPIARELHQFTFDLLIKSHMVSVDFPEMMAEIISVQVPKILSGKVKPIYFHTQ

O=C(O)P(=O)(O)O
inactive: [1] | [2] | [3] | [4] | [5] | [6]

CN1C(CCl)Nc2cc(Cl)c(S(N)(=O)=O)cc2S1(=O)=O (stereo not drawn)
active: [2] 26.6 µM
inactive: [1] | [4] | [5]

CC(C)CC(=O)N[C@H](C(=O)N[C@H](C(=O)N[C@@H](CC(C)C)[C@@H](O)CC(=O)N[C@@H](C)C(=O)N[C@@H](CC(C)C)[C@@H](O)CC(=O)O)C(C)C)C(C)C (Isovaleryl-VV[Sta]A[Sta]-OH)
inactive: [1] | [2] | [3] | [4] | [5] | [6]

CC12CCCC=C1C(=O)OC2=O (stereo not drawn)
inactive: [1] | [2] | [3] | [4] | [7] | [8] | [5] | [9]

BrCCOc1ccccc1
inactive: [1] | [2] | [4] | [5] | [6]

C[n+]1ccccc1/C=N/O
inactive: [1] | [2] | [3] | [5] | [6]

O=C1Nc2ccccc2C1=O
inactive: [1] | [10] | [3] | [4] | [5] | [6]

CCOC(=O)c1ccc(N(C)C)cc1
inactive: [1] | [2] | [4] | [5]

CC(=O)OC/C=C(/C)CCC=C(C)C
inactive: [1] | [2] | [4] | [5] | [6]

Cc1ccc(NC(N)=O)cc1
inactive: [1] | [2] | [10] | [5] | [6]

CC1(C)C(=O)C(C)(C)C1=O
inactive: [1] | [2] | [3] | [4] | [7] | [8] | [5] | [9] | [6]

CC1=C(O)C(=O)CO1
inactive: [1] | [10] | [3] | [5]

Cc1cccc(N)n1
inactive: [1] | [4] | [5] | [6]

CCCC(=O)OC
inactive: [1] | [10] | [4] | [5]

CN(C)c1ccncc1
inactive: [1] | [4] | [5] | [6]

NNC(=O)CCCCC(=O)NN
inactive: [1] | [10] | [4] | [5] | [6]

CSC(=O)c1cccc2nnsc12
inactive: [1] | [4] | [7] | [8] | [5] | [9]
active: [10] 21.7 µM

C=C(C)C(=O)OCCOC1CC2CC1C1C=CCC21 (stereo not drawn)
inactive: [1] | [4] | [5] | [6]

COC(C)(C)CC(C)=O
inactive: [1] | [4] | [7] | [8] | [5] | [9] | [6]
active: [10] 54.5 µM

CC(=O)c1ccc2ccc3ccccc3c2c1
inactive: [1] | [4] | [5] | [6]
active: [10] 60.8 µM

CCNC(=O)C(C)OC(=O)Nc1ccccc1 (stereo not drawn)
inactive: [1] | [10] | [4]

CCCC(=O)C(CC)Sc1ccoc1C (stereo not drawn)
inactive: [1] | [4] | [7] | [8] | [5] | [9]

CCO/C=C1\N=C(c2ccccc2)OC1=O
inactive: [1] | [4] | [5]
active: [3] 48.4 µM | [6] 68.3 µM

CC(C)(O)CCCC1=CCC(C=O)CC1 (stereo not drawn)
active: [10] 65.2 µM
inactive: [1] | [4] | [5] | [6]

C[Si](C)(C)O[Si](O)(O)O
active: [10] 61.1 µM
inactive: [1] | [5] | [6]

COC(=O)/C=C(\C)CCC=C(C)C
inactive: [1] | [4] | [5] | [6]

O=C(O)COc1ccc2ccccc2c1
inactive: [1] | [10] | [4] | [5]

O=S(=O)(O)CC(O)CCl (stereo not drawn)
inactive: [1] | [10] | [3] | [4] | [5] | [6]

C=CCON/C(CCC)=C1\C(=O)CC(C)(C)C(C(=O)OC)=C1O
inactive: [1] | [10] | [3] | [4] | [5] | [6]

CCCCCCC(O)CO (stereo not drawn)
inactive: [1] | [10] | [4] | [5]

CCO[Si](CC(C)C)(OCC)OCC
inactive: [2] | [5]
active: [10] 24.3 µM

O=S(=O)(O)c1cc(I)c(O)c2ncccc12
inactive: [1] | [4] | [5]

CN(C)c1cc(NC(=O)CNC(C)(C)C)c(O)c2c1C[C@H]1C[C@H]3[C@H](N(C)C)C(=O)C(C(N)=O)=C(O)[C@@]3(O)C(=O)C1=C2O
inactive: [1] | [3] | [8] | [5] | [9]

CC(C)(C)NCC(O)COc1cccc2c1CCC(=O)N2 (stereo not drawn)
inactive: [1] | [10] | [4] | [7] | [8] | [5] | [9] | [6]

CC(C)C[P+](C)(CC(C)C)CC(C)C
inactive: [2] | [10] | [4] | [5] | [6]

CCOC(=O)COc1ccc2c(C)c(CCN(CC)CC)c(=O)oc2c1Cl
inactive: [1] | [4]

CCOCCOCCOC(C)=O
inactive: [2] | [10] | [3] | [5] | [6]

CCCCCCCC(=O)N(C)C
inactive: [1] | [10] | [4] | [5]

CCC(C)c1nccnc1OC (stereo not drawn)
inactive: [1] | [10] | [4] | [5] | [6]

COc1cnc(NS(=O)(=O)c2ccc(N)cc2)nc1
inactive: [1] | [10] | [4] | [5] | [6]

CCCCN=C(N)N=C(N)N
inactive: [1] | [4] | [5] | [6]

COC(=O)C(c1ccccc1Cl)N1CCc2sccc2C1 (stereo not drawn)
inactive: [1] | [5] | [6]

C=CCN(CC=C)CC=C
inactive: [1] | [10] | [3] | [5] | [6]

C=CC(=O)OCCOCCOCC
inactive: [2] | [10] | [3] | [4] | [5] | [6]

CCCCCCCCCCCCCCBr
inactive: [1] | [10] | [4] | [5] | [6]

O=Cc1ccccc1S(=O)(=O)O
inactive: [1] | [10] | [3] | [5] | [6]
